The list is not random: actives were taken first. Their share in the collection is about 8.3%.
FBPA Giardia inh – qHTS Assay for Inhibitors of Fructose-1,6-bisphosphate Aldolase from Giardia Lamblia; A8B2U2; purified Giardia FBPA; Potency, µM (series often up to 59.6 µM), inactives show top-dose activity, negative = inhibition, actives largely listed as inhibitors; 290,000 tested, 0.71% active; note: potency is the fitted concentration of half-maximal effect; nearly all actives have a fitted effect of over 55% in size
Target sequence (A8B2U2 whole entry, looked up): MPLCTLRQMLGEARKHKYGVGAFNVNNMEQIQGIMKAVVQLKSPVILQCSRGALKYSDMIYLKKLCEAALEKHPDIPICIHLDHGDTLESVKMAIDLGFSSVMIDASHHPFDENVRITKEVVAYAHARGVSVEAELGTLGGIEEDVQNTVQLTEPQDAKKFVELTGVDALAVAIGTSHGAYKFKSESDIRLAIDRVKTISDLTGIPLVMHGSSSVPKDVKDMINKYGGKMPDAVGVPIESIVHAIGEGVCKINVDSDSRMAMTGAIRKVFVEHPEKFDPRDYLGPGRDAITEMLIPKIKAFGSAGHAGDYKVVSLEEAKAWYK
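40 nM FBPA preincubated 10 min at RT with compound (up to 57.5 uM final), then substrate plus GAPDH/TPI/NAD/arsenate coupling and diaphorase/resazurin added. Fluorescence read after 20 min at RT, 525/598 nm.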
HCV inhibitor – qHTS Assay for Inhibitors of Hepatitis C Virus (HCV) | Huh7.5.1 HCVcc-Cre infection, luciferase reporter, 44 h | Potency, µM (series often up to 41.8 µM), for inactives: top-dose activity change, negative = inhibition, most hits filed as inhibitors | 340,000 tested, 3.4% active | AID 651820, 2012; note: potency is the fitted concentration of half-maximal effect
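Luciferase read-out (15 sec integration) after a 15 min room-temperature substrate step quantifies HCVcc-Cre infection. Cells, 1,000 per well, had compound added 4 h post-plating, then virus at ~0.5 moi, and were cultured 44 h.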
Lassa entry inh – qHTS for Inhibitors of binding or entry into cells for Lassa Virus; Lassa virus pseudotype entry inhibition, cell reporter; Potency, µM (highest dose often 37.9 µM), without a hit: top-dose activity change, negative = inhibition, most hits filed as inhibitors; 300,000 tested, 1.2% active; calls by dose curve; tested in HEK293 cells; note: potency is the fitted concentration of half-maximal effect; nearly all actives have a fitted effect of over 50% in size
Marburg entry inh – qHTS for inhibitors of binding or entry into cells for Marburg Virus | Marburg virus pseudotyped entry inhibition, cell reporter | Potency, µM (titrated, usually from 37.8 µM), without a hit: top-dose activity change, negative = inhibition, actives largely listed as inhibitors | 300,000 tested, 1.8% active | AID 540276, 2011; calls by dose curve; tested in HEK293 cells; note: potency is the fitted concentration of half-maximal effect
FMDV antiviral – High Throughput Screening for Foot and Mouth Disease Virus Antivirals; FMDV antiviral cell-based qHTS; Potency, µM (highest dose often 57.9 µM), for the others: at the highest dose activity change, negative = inhibition, usual class: inhibitors; 410,000 tested, 1.2% active; calls by dose curve; tested in HEK293T cells; note: read-out not given here; potency is the fitted concentration of half-maximal effect; nearly all actives have a fitted effect of over 45% in size
HCMV inh – qHTS Assay for inhibitors of the human cytomegalovirus (HCMV) | AID 1259415, 2018 | HFF cells, HCMV-luciferase reporter, 72 h; hits give low values | 410,000 tested, 4.5% active | activity change, negative = inhibition, % at 57.5 µM; in the data active = activity change below about -60%; inconclusive = no clear call, values can overlap the other calls; inactive = above about -39%
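Compounds were evaluated in HFFs infected with an HCMV luciferase reporter virus (MOI 1 PFU/cell). Luciferase in lysates collected 72 h post infection served as the replication measure.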
An asterisk follows results filed as active; ! = a repeat was not active; [ ] = remark or other dose. Unless noted, calls come from the whole dose curve; as a rule, active = well fitted curve in the direction sought with a large enough effect; inconclusive = small, poorly fitted or top-dose-only effect, or another doubt; inactive = no such curve, though single readings can be large; an effect the other way counts as inactive or inconclusive. % is set by controls: 0 for no effect and ±100 for the full control effect.

How did CC(C)(C)c1ccc(S(=O)(=O)/N=C2\C=C(NS(=O)(=O)c3ccccc3)C(=O)c3ccccc32)cc1 do in these assays?
FBPA Giardia inh: inconclusive; HCV inhibitor: -19.2%; Lassa entry inh: inconclusive; Marburg entry inh: -11.1%[46.1 µM]; FMDV antiviral: 27.7%; HCMV inh: -10.9

How did CC1CCN(S(=O)(=O)c2c[nH]c(=O)[nH]c2=O)CC1 do in these assays?
HCV inhibitor: 10µM*; Lassa entry inh: 8.7%; Marburg entry inh: -4.5%[46.1 µM]; FMDV antiviral: 3.2%; HCMV inh: -21.7

How did CCCN1CCC(=O)N(C(CSc2ccc(OC)cc2)c2ccccc2)CC1 (stereo not drawn) do in these assays?
FBPA Giardia inh: -2.2%

How did CC(=O)Nc1ccc(S(=O)(=O)N2CCN(C(=O)N3CCCCCC3)CC2)cc1 do in these assays?
FBPA Giardia inh: 5.8%; HCV inhibitor: 4.3%; Lassa entry inh: inconclusive; Marburg entry inh: inconclusive; FMDV antiviral: -15.3%; HCMV inh: -68.5*

Results for Cc1nn(C)c(C)c1S(=O)(=O)N1CCC(C(=O)NCCC2=CCCCC2)CC1 ?
FBPA Giardia inh: -1.8%; HCV inhibitor: -10.5%; Marburg entry inh: 0.1%; FMDV antiviral: -10.7%; HCMV inh: inconclusive

Results for CCOC(=O)N/N=C1/C[C@@H](O)[C@@H](O)[C@@H]2[C@@H]3C(=O)N(Cc4ccc5c(c4)OCO5)C(=O)[C@H]3CC[C@@H]12 ?
FBPA Giardia inh: -0.1%[12.9 µM]; Marburg entry inh: -22.0%[14.2 µM]

How did CCC(CCC(C)C1CCC2C3CCC4CC(O)CC[C@@]4(C)C3CC[C@@]12C)C(C)C (stereo partly drawn) do in these assays?
FBPA Giardia inh: -0.2%; FMDV antiviral: -16.0%

Results for Oc1ccccc1Oc1c(F)c(F)nc(N2CCCC2)c1F ?
FBPA Giardia inh: inconclusive; HCV inhibitor: -27.4%; Lassa entry inh: 4.61µM*; Marburg entry inh: inconclusive; FMDV antiviral: 4.6%; HCMV inh: -13.3

How did COc1c(C)cc(C(=O)C2CCCN(Cc3ccc(Oc4ncccn4)cc3)C2)cc1C (stereo not drawn) do in these assays?
FBPA Giardia inh: 1.4%; HCV inhibitor: inconclusive; FMDV antiviral: inconclusive; HCMV inh: -83.0*

What do the screens show for `Cc1nc2ccccc2c2c1CC(C(C)(Cl)Br)O2` (stereo not drawn)?
FBPA Giardia inh: 3.6%; HCV inhibitor: 3.16µM*; FMDV antiviral: 8.91µM*; HCMV inh: -92.5*

Results for O=C(NCCc1ccccc1)c1ccc(CS(=O)(=O)c2ccc(Cl)cc2)o1 ?
FBPA Giardia inh: 0.1%; HCV inhibitor: 19.1%; Lassa entry inh: -27.9%[46.1 µM]; FMDV antiviral: -29.6%; HCMV inh: -60.3*!

What do the screens show for `COc1ccc(C(CNC(=O)Cc2ccc(-c3ccccc3)cc2)N(C)C)cc1` (stereo not drawn)?
FBPA Giardia inh: 3.0%; HCV inhibitor: inconclusive; Lassa entry inh: 12.5%; Marburg entry inh: 11.2µM*; FMDV antiviral: -20.3%; HCMV inh: 7.2

How did Cc1ccc(C(=O)OCC(=O)N2CCOCC2)cc1 do in these assays?
FBPA Giardia inh: 2.9%; HCV inhibitor: 6.8%; Lassa entry inh: 8.7%; Marburg entry inh: 7.8%[46.1 µM]; FMDV antiviral: 31.9%; HCMV inh: -23.2

Results for COc1ccc(CC(=O)N[C@@H]2c3ccccc3CC[C@H]2OCc2ccccc2)cc1 ?
HCV inhibitor: inconclusive; FMDV antiviral: -17.4%; HCMV inh: -17.1

What do the screens show for `C=CCNC(=O)CN1C(=O)NC(C)(c2ccc(OC)cc2)C1=O` (stereo not drawn)?
FBPA Giardia inh: 0.6%; HCV inhibitor: 12.4%; Lassa entry inh: 23.2%; Marburg entry inh: 4.3%[46.1 µM]; FMDV antiviral: 3.9%; HCMV inh: -98.9*

How did O=C(Nc1ccc2oc(-c3cccnc3)nc2c1)c1ccco1 do in these assays?
HCV inhibitor: -4.2%; Lassa entry inh: inconclusive; Marburg entry inh: 14.8%; FMDV antiviral: 22.7%; HCMV inh: 10.0

What do the screens show for `CCN=c1scc(-c2cccs2)n1/N=C/c1cc(OC)ccc1O`?
FBPA Giardia inh: -6.3%; HCV inhibitor: 5.01µM*; Lassa entry inh: inconclusive; Marburg entry inh: inconclusive; FMDV antiviral: -51.8%; HCMV inh: -95.3*

How did Cc1noc(C)c1S(=O)(=O)N1CCC(C(=O)NCCC2=CCCCC2)CC1 do in these assays?
FBPA Giardia inh: -3.3%; HCV inhibitor: inconclusive; Lassa entry inh: 10.9%; Marburg entry inh: inconclusive; FMDV antiviral: -0.2%; HCMV inh: -102.2*

Results for C=CCOC(=O)C(C(=O)CC)C(NC(=O)OC)c1ccc(F)cc1 (stereo not drawn) ?
FBPA Giardia inh: 2.6%[12.9 µM]; Marburg entry inh: -24.9%[14.2 µM]

How did Oc1ccc2ccccc2c1C=NNc1ccccn1 do in these assays?
HCV inhibitor: 3.16µM*; Lassa entry inh: inconclusive; Marburg entry inh: 5.62µM*; FMDV antiviral: 9.7%; HCMV inh: -97.7*

What do the screens show for `CC(=O)c1ccc(OCC(O)CN2CCN(S(=O)(=O)c3c(C)c(C)cc(C)c3C)CC2)cc1` (stereo not drawn)?
FBPA Giardia inh: -0.9%; HCV inhibitor: 12.6µM*; Lassa entry inh: inconclusive; Marburg entry inh: inconclusive; FMDV antiviral: -19.2%; HCMV inh: -72.5*

How did CCCCNC(=O)CCCn1c(=O)c2ccccc2n(Cc2ccccc2C)c1=O do in these assays?
Lassa entry inh: inconclusive; Marburg entry inh: inconclusive; FMDV antiviral: 0.0%; HCMV inh: -9.6

What do the screens show for `CN(C(=O)CCN1C(=O)/C(=C/c2ccc(F)cc2)SC1=S)C1CCS(=O)(=O)C1` (stereo not drawn)?
FMDV antiviral: -20.3%; HCMV inh: 13.7

Results for COc1ccc(C2(c3ccc(OC)cc3)NC(=O)N(CC(=O)Nc3ccc(C(=O)N(C)C)cc3)C2=O)cc1 ?
HCV inhibitor: -12.8%; Lassa entry inh: -13.6%; Marburg entry inh: 18.2%; FMDV antiviral: -16.8%; HCMV inh: -66.1*

Results for Cc1ncc2c(c1CNC(=O)c1cncs1)CCN(C(=O)c1ccc(C(C)(C)C)cc1)C2 ?
FMDV antiviral: 3.4%

What do the screens show for `COc1cccc(C(Nc2ccccc2)c2ccc3ccc(C)nc3c2O)c1` (stereo not drawn)?
FMDV antiviral: -8.4%; HCMV inh: -35.8

Results for O=C(CCc1nc(-c2cccs2)no1)Nc1cccc([N+](=O)[O-])c1 ?
Lassa entry inh: 7.8%[46.1 µM]; Marburg entry inh: 0.8%[46.1 µM]; FMDV antiviral: -15.1%; HCMV inh: -7.9

How did CC(=O)c1cccc(CN2CCC(C(=O)Nc3cccc(-c4ccn[nH]4)c3)CC2)c1 do in these assays?
HCV inhibitor: 6.31µM*; Lassa entry inh: 2.6%; Marburg entry inh: inconclusive; FMDV antiviral: 31.6µM*; HCMV inh: inconclusive

Results for Cc1cc(N2CCCCC2)nc2ccc(NC(=O)c3cccc(F)c3)cc12 ?
Lassa entry inh: inconclusive; Marburg entry inh: inconclusive; FMDV antiviral: -10.3%; HCMV inh: -80.4*

What do the screens show for `COc1ccc(/C=C2\SC(=S)N(CCCC(=O)Nc3ccc(O)cc3)C2=O)cc1`?
FBPA Giardia inh: 0.5%; HCV inhibitor: inconclusive; FMDV antiviral: 2.4%; HCMV inh: active

Results for O=[N+]([O-])c1ccc2nc(NN=Cc3ccc(O)cc3)sc2c1 ?
HCV inhibitor: 1.0%; Lassa entry inh: -24.8%[46.1 µM]; Marburg entry inh: inconclusive; FMDV antiviral: -3.4%; HCMV inh: -61.7*

Screening results as filed in PubChem.
